We go through 30 compounds from ChEMBL document CHEMBL3988442, “University of Dundee, Small-Polar-MMV Screening Library” (2021).

The structures appear in SMILES notation. About 13,000 (27%) of roughly 48,000 compounds showed an effect of 50% or more. This is one part of the list.

The test system of the experiment is Wolbachia pipientis. Kind of experiment: Anti-Wolbachia Cell-Based Screen. The experiment is classed as functional. More on the design: scale not given: in the data most compounds retested in dose-response had high values. The following applies: 5 µM.
As for `CN(C)c1nc2c(c(N(C)C)n1)CCN(C(=O)CN1CCC(O)CC1)C2`, the “Percent Effect” value is listed as -41.67%. To `COc1ccc(CN2C[C@H]3CN(C(=O)c4ccno4)CCN3C2=O)cc1` belongs -1.817%; to `CCOC(=O)CCC(=O)N1CCC(CSCc2ccco2)CC1`, -5.481%.

`COC(=O)c1cc(C(=O)N2CCOCC2(C)C)n(-c2ccccc2)n1`: the “Percent Effect” value is on record as -5.811%. The same measure for `CC(C)c1noc(CN(Cc2cccs2)C2CC2)n1`: 16.09%; for `Cn1cc(S(=O)(=O)NCC2CCN(C(=O)Oc3ccccc3)CC2)cn1`: -5.514%. For `CN(C)C(=O)CNC(CC(F)(F)F)c1ccc(F)cc1` (stereo not given), the “Percent Effect” value is -7.138%.

As for `COc1cc2cc(C(=O)O)n(C)c2cc1OC`, the “Percent Effect” value was -4.689%. To `COCC1CN(c2ccc(C)nn2)Cc2cnn(CC3CCOCC3)c21.O=C(O)C(F)(F)F.O=C(O)C(F)(F)F` (stereo not given) belongs 113.1%; to `O=C(c1coc2ccccc12)N1CCCC1`, 2.375%; to `CN1CC[C@]2(CN(CC3CCOC3)C[C@H]2c2ccccc2)C1=O.O=C(O)C(F)(F)F` (stereo not given in full), 100.2%. With `COC1CCCN(C(=O)NCCCF)C1` (stereo not given), the “Percent Effect” value was 5.737%.

In the case of `O=C(NC1CCc2[nH]c(=O)ccc2C1)C1CCOCC1` (stereo not given), the “Percent Effect” value is -2.009%. `CCOc1cc2c(cc1CN1CCC3(CCCNC3=O)C1)CCC2` (stereo not given): the “Percent Effect” value was 106.5%. Turning to `COc1ccccc1C1(C(=O)NCCN2CCOCC2)CCOCC1`, the “Percent Effect” value is reported as 3.862%. As to `CCC(Nc1ncccn1)c1ccc(OC)cc1` (stereo not given), the “Percent Effect” value is on record as 2.346%. To `Cc1cnc(N2CCCOC(CN3CCCCC3)C2)nc1` (stereo not given) belongs -5.032%. The same measure for `CNC(=O)[C@@H]1C[C@H]2CN(Cc3ccc(C)o3)C[C@H]2N1C(C)=O`: 14.16%; for `CN(C)c1nccc(CNS(=O)(=O)c2cc(Cl)cc(Cl)c2)n1`: -1.753%; for `COc1ccccc1C1(O)CCCN(C(=O)c2ccnn2C(C)C)C1` (stereo not given): 100.6%. As to `CN(c1ccc(C(C)(C)C)cc1)S(=O)(=O)c1cc(C(=O)O)cs1`, the “Percent Effect” value is -4.452%. For `CCc1nnc2n1CCN(C(=O)c1cc3ccccc3[nH]1)C2`, the “Percent Effect” value amounted to 108.3%.

For `Cn1cc(C(O)CNC(=O)c2sccc2OC(F)F)cn1` (stereo not given), the “Percent Effect” value came out at -0.7442%. Turning to `Cc1c[nH]c(CN2CCCCC2CCn2cccn2)c(C)c1=O` (stereo not given), the “Percent Effect” value is 21.06%.

Take `Cc1ccc(C(=O)Nc2cn[nH]c2)cn1`: the “Percent Effect” value is on record as 2.995%.

As to `CCc1nc(C2CCCN2C(=O)c2ccc3c(c2)nc(C)n3C)no1` (stereo not given), the “Percent Effect” value was 0.7608%. In the case of `CCCc1nc(CN2CCCCC2Cn2cncn2)cs1` (stereo not given), the “Percent Effect” value stood at 92.11%.

Take `Cc1ccnc(OC[C@]23COC[C@H]2CN(C(=O)C2=CCCCC2)C3)n1`: the “Percent Effect” value came out at 104.7%. Take `CC(C)C(=O)N1CCN(S(C)(=O)=O)CC2(CC(=O)N(C)C2)C1` (stereo not given): the “Percent Effect” value was found to be 4.406%. With `CC(C)c1nccn1CCCNC(=O)c1ccc(N(C)C)nc1`, the “Percent Effect” value was -4.813%.
